# Data as given in PubChem BioAssay (NCI).
# The panel holds about 79,000 compounds, 15% with a hit somewhere; the sample as a whole holds those more often. A number with no mark means an inactive call. Activity calls are given as the source filed them. Cut-off read from the data, not from the text of the source: active = growth inhibition above about 70%; inactive = the rest.
# Columns and labels:
# [1] = NCI Yeast Anticancer Drug Screen. Data for the rad52 strain (AID 147);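 note: 0% = growth of vehicle-treated control cultures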; conditions: S. cerevisiae rad52 mutant growth inhibition, stronger effect = higher value
# How it was run: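 The repair-mutant yeast strain was incubated with compounds, then growth was read and inhibition derived relative to vehicle.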
# [2] = NCI Yeast Anticancer Drug Screen. Data for the wt1 strain (AID 149);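 note: 0% = growth of vehicle-treated wt1 cultures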; conditions: S. cerevisiae wt1 strain (SPY 50644) growth inhibition, stronger effect = higher value
# How it was run: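 wt1 yeast, compound-treated; % growth inhibition vs vehicle control.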
# [3] = NCI Yeast Anticancer Drug Screen. Data for the rad50EPP+ strain (AID 151);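 note: 0% = growth of vehicle-treated control cultures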; conditions: S. cerevisiae rad50 mutant strain, stronger effect = higher value
# How it was run: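 Vehicle-normalised growth inhibition; rad50EPP+ yeast strain, altered in DNA damage repair, compound-treated.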
# [4] = NCI Yeast Anticancer Drug Screen. Data for the mgt1 strain (AID 153); conditions: S. cerevisiae mgt1 mutant growth inhibition, stronger effect = higher value
# How it was run: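 Vehicle-normalized growth inhibition is determined in mgt1 yeast, a strain selected for a defined alteration in DNA repair or cell cycle control.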
# [5] = NCI Yeast Anticancer Drug Screen. Data for the rad50 strain (AID 155);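 note: 0% = growth of vehicle-only cultures of the same strain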; conditions: S. cerevisiae rad50 strain growth inhibition, stronger effect = higher value
# How it was run: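 Genetically altered yeast (DNA repair pathway); compound treatment; growth inhibition vs vehicle ctrl.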
# [6] = NCI Yeast Anticancer Drug Screen. Data for the mec2-1 strain (AID 157); conditions: S. cerevisiae mec2-1 strain, stronger effect = higher value
# How it was run: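 Mutant yeast (mec2-1) grown with compound; growth inhibition relative to vehicle control reported.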
# [7] = NCI Yeast Anticancer Drug Screen. Data for the rad14 strain (AID 159);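 note: 0% = growth of vehicle-treated control cultures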; conditions: S. cerevisiae rad14 strain growth inhibition, stronger effect = higher value
# How it was run: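 Test compounds were applied to a repair-deficient yeast strain. Its growth was then compared with that of cultures given vehicle alone, and inhibition was expressed relative to those controls.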
# [8] = NCI Yeast Anticancer Drug Screen. Data for the sgs1 mgt1 strain (AID 161);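 note: 0% = growth of cultures given vehicle only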; conditions: S. cerevisiae sgs1 mgt1 strain, stronger effect = higher value
# How it was run: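 This yeast growth screen uses a strain with defined DNA-repair lesions; compound-treated growth is compared with vehicle-treated growth.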
# [9] = NCI Yeast Anticancer Drug Screen. Data for the CLN2oe strain (AID 163);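 note: 0% = growth of vehicle-only control cultures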; conditions: S. cerevisiae CLN2oe strain, stronger effect = higher value
# How it was run: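 Compounds are applied to yeast harbouring a defined cell-cycle control change; reduced growth compared with vehicle-treated controls gives the value.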
# [10] = NCI Yeast Anticancer Drug Screen. Data for the cln2 rad14 strain (AID 165);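 note: 0% = growth equal to vehicle treated cultures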; conditions: S. cerevisiae cln2 rad14 strain, stronger effect = higher value
# How it was run: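 Readout is yeast growth inhibition versus vehicle-treated controls, using a strain with cln2 and rad14 alterations exposed to compound.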
# [11] = NCI Yeast Anticancer Drug Screen. Data for the bub3 strain (AID 167); conditions: S. cerevisiae bub3 mutant strain, stronger effect = higher value
# How it was run: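 Yeast carrying a defined mutation is treated with each compound, and growth is compared with that of vehicle-exposed cells to give inhibition.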
# [12] = NCI Yeast Anticancer Drug Screen. Data for the wt2 strain (AID 169);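 note: 0% = growth of vehicle-treated yeast cultures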; conditions: S. cerevisiae wt2 strain growth inhibition, stronger effect = higher value
# How it was run: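 Against vehicle-treated controls, the growth of yeast exposed to each compound was compared, and the inhibition was recorded.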
# [13] = NCI Yeast Anticancer Drug Screen. Data for the mlh1 strain (AID 171);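 note: 0% = growth of vehicle-treated control cultures of the same strain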; conditions: S. cerevisiae mlh1 strain growth inhibition, stronger effect = higher value
# How it was run: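 Measured: yeast growth. Reference: vehicle-treated controls. Organism: strain with a defined alteration affecting DNA damage repair or cell cycle control, treated with compound.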
# [14] = NCI Yeast Anticancer Drug Screen. Data for the sgs1 strain (AID 173);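 note: 0% = growth of vehicle-only control cultures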; conditions: S. cerevisiae sgs1 mutant, stronger effect = higher value
# How it was run: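 Each compound was added to cultures of the altered yeast strain. Growth was recorded, and inhibition was derived by comparison with vehicle controls.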
# [15] = NCI Yeast Anticancer Drug Screen. Data for the mlh1 rad18 strain (AID 175); conditions: S. cerevisiae mlh1 rad18 strain growth inhibition, stronger effect = higher value
# How it was run: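 Genetically defined yeast (DNA repair-deficient) exposed to compounds; growth inhibition determined relative to vehicle.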
# [16] = NCI Yeast Anticancer Drug Screen. Data for the rad18 strain (AID 177); conditions: S. cerevisiae rad18 mutant growth inhibition, stronger effect = higher value
# How it was run: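 Vehicle-treated cultures served as the baseline for scoring compound-induced growth inhibition in DNA-repair-mutant yeast.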
# [17] = at 5.0 µM (retest, dose inferred, filed as 0.5)
# [18] = at 50.0 µM (retest, dose inferred, filed as 5.0)
smiles,measurement,setting,value
N#C/C(=C/c1c(Cl)cccc1Cl)C(N)=O,growth inhibition,[1]; at 1.2 µM,0%
same,growth inhibition,[1]; at 3.7 µM,5%
same,growth inhibition,[1]; at 11.0 µM,13%
same,growth inhibition,[1]; at 33.0 µM,63%
same,growth inhibition,[1]; at 100.0 µM,96% (active)
same,growth inhibition,[2]; at 1.2 µM,13%
same,growth inhibition,[2]; at 3.7 µM,13%
same,growth inhibition,[2]; at 11.0 µM,10%
same,growth inhibition,[2]; at 33.0 µM,47%
same,growth inhibition,[2]; at 100.0 µM,96% (active)
same,growth inhibition,[3]; at 1.2 µM,-24%
same,growth inhibition,[3]; at 3.7 µM,-29%
same,growth inhibition,[3]; at 11.0 µM,-30%
same,growth inhibition,[3]; at 33.0 µM,-24%
same,growth inhibition,[3]; at 100.0 µM,57%
same,growth inhibition,[4]; at 1.2 µM,-4%
same,growth inhibition,[4]; at 3.7 µM,-15%
same,growth inhibition,[4]; at 11.0 µM,1%
same,growth inhibition,[4]; at 33.0 µM,63%
same,growth inhibition,[4]; at 100.0 µM,98% (active)
same,growth inhibition,[5]; at 1.2 µM,-10%
same,growth inhibition,[5]; at 3.7 µM,3%
same,growth inhibition,[5]; [17],47%
same,growth inhibition,[5]; at 11.0 µM,3%
same,growth inhibition,[5]; at 33.0 µM,69%
same,growth inhibition,[5]; at 50.0 µM,77.2% (active)
same,growth inhibition,[5]; at 100.0 µM,97% (active)
same,growth inhibition,[6]; at 1.2 µM,-26%
same,growth inhibition,[6]; at 3.7 µM,-8%
same,growth inhibition,[6]; [17],46%
same,growth inhibition,[6]; at 11.0 µM,-7%
same,growth inhibition,[6]; at 33.0 µM,58%
same,growth inhibition,[6]; at 50.0 µM,74.8% (active)
same,growth inhibition,[6]; at 100.0 µM,97% (active)
same,growth inhibition,[7]; at 1.2 µM,-3%
same,growth inhibition,[7]; at 3.7 µM,-15%
same,growth inhibition,[7]; at 11.0 µM,-1%
same,growth inhibition,[7]; at 33.0 µM,55%
same,growth inhibition,[7]; at 100.0 µM,97% (active)
same,growth inhibition,[8]; [17],-1%
same,growth inhibition,[9]; at 1.2 µM,9%
same,growth inhibition,[9]; at 3.7 µM,-2%
same,growth inhibition,[9]; at 11.0 µM,3%
same,growth inhibition,[9]; at 33.0 µM,18%
same,growth inhibition,[9]; at 100.0 µM,81% (active)
same,growth inhibition,[10]; [17],45%
same,growth inhibition,[11]; at 1.2 µM,-5%
same,growth inhibition,[11]; at 3.7 µM,4%
same,growth inhibition,[11]; [17],37%
same,growth inhibition,[11]; at 11.0 µM,14%
same,growth inhibition,[11]; at 33.0 µM,65%
same,growth inhibition,[11]; [18],96% (active)
same,growth inhibition,[11]; at 100.0 µM,97% (active)
same,growth inhibition,[12]; at 1.2 µM,-16%
same,growth inhibition,[12]; at 3.7 µM,-2%
same,growth inhibition,[12]; at 11.0 µM,-2%
same,growth inhibition,[12]; at 33.0 µM,58%
same,growth inhibition,[12]; at 100.0 µM,96% (active)
same,growth inhibition,[13]; at 1.2 µM,-16%
same,growth inhibition,[13]; at 3.7 µM,-15%
same,growth inhibition,[13]; at 11.0 µM,0%
same,growth inhibition,[13]; at 33.0 µM,71% (active)
same,growth inhibition,[13]; at 100.0 µM,97% (active)
same,growth inhibition,[14]; at 1.2 µM,15%
same,growth inhibition,[14]; at 3.7 µM,9%
same,growth inhibition,[14]; at 11.0 µM,21%
same,growth inhibition,[14]; at 33.0 µM,74% (active)
same,growth inhibition,[14]; at 100.0 µM,98% (active)
same,growth inhibition,[15]; [17],34%
same,growth inhibition,[15]; [18],76% (active)
same,growth inhibition,[15]; at 50.0 µM,61.7%
CCCCCC(=O)c1ccc(O)cc1O,growth inhibition,[1]; at 1.2 µM,-14%
same,growth inhibition,[1]; at 3.7 µM,1%
same,growth inhibition,[1]; at 11.0 µM,10%
same,growth inhibition,[1]; at 33.0 µM,90% (active)
same,growth inhibition,[1]; at 100.0 µM,98% (active)
same,growth inhibition,[2]; at 1.2 µM,-14%
same,growth inhibition,[2]; at 3.7 µM,-18%
same,growth inhibition,[2]; at 11.0 µM,-6%
same,growth inhibition,[2]; at 33.0 µM,91% (active)
same,growth inhibition,[2]; at 100.0 µM,99% (active)
same,growth inhibition,[3]; at 1.2 µM,15%
same,growth inhibition,[3]; at 3.7 µM,23%
same,growth inhibition,[3]; at 11.0 µM,33%
same,growth inhibition,[3]; at 33.0 µM,59%
same,growth inhibition,[3]; at 100.0 µM,98% (active)
same,growth inhibition,[4]; at 1.2 µM,17%
same,growth inhibition,[4]; at 3.7 µM,-2%
same,growth inhibition,[4]; at 11.0 µM,12%
same,growth inhibition,[4]; at 33.0 µM,93% (active)
same,growth inhibition,[4]; at 100.0 µM,99% (active)
same,growth inhibition,[5]; at 1.2 µM,-7%
same,growth inhibition,[5]; at 3.7 µM,-4%
same,growth inhibition,[5]; [17],92% (active)
same,growth inhibition,[5]; at 11.0 µM,2%
same,growth inhibition,[5]; at 33.0 µM,91% (active)
same,growth inhibition,[5]; [18],98% (active)
same,growth inhibition,[5]; at 50.0 µM,89.2% (active)
same,growth inhibition,[5]; at 100.0 µM,97% (active)
same,growth inhibition,[6]; at 1.2 µM,-7%
same,growth inhibition,[6]; at 3.7 µM,-6%
same,growth inhibition,[6]; [17],91% (active)
same,growth inhibition,[6]; at 11.0 µM,10%
same,growth inhibition,[6]; at 33.0 µM,95% (active)
same,growth inhibition,[6]; [18],99% (active)
same,growth inhibition,[6]; at 50.0 µM,91.8% (active)
same,growth inhibition,[6]; at 100.0 µM,99% (active)
same,growth inhibition,[7]; at 1.2 µM,-9%
same,growth inhibition,[7]; at 3.7 µM,-5%
same,growth inhibition,[7]; at 11.0 µM,-3%
same,growth inhibition,[7]; at 33.0 µM,90% (active)
same,growth inhibition,[7]; at 100.0 µM,98% (active)
same,growth inhibition,[8]; [17],-5%
same,growth inhibition,[8]; [18],92% (active)
same,growth inhibition,[9]; at 1.2 µM,-3%
same,growth inhibition,[9]; at 3.7 µM,8%
same,growth inhibition,[9]; at 11.0 µM,1%
same,growth inhibition,[9]; at 33.0 µM,86% (active)
same,growth inhibition,[9]; at 100.0 µM,99% (active)
same,growth inhibition,[10]; [17],37%
same,growth inhibition,[10]; [18],90% (active)
same,growth inhibition,[11]; at 1.2 µM,8%
same,growth inhibition,[11]; at 3.7 µM,14%
same,growth inhibition,[11]; [17],33%
same,growth inhibition,[11]; at 11.0 µM,40%
same,growth inhibition,[11]; at 33.0 µM,93% (active)
same,growth inhibition,[11]; [18],92% (active)
same,growth inhibition,[11]; at 100.0 µM,99% (active)
same,growth inhibition,[12]; at 1.2 µM,-3%
same,growth inhibition,[12]; at 3.7 µM,-4%
same,growth inhibition,[12]; at 11.0 µM,-18%
same,growth inhibition,[12]; at 33.0 µM,87% (active)
same,growth inhibition,[12]; at 100.0 µM,99% (active)
same,growth inhibition,[13]; at 1.2 µM,7%
same,growth inhibition,[13]; at 3.7 µM,10%
same,growth inhibition,[13]; at 11.0 µM,20%
same,growth inhibition,[13]; at 33.0 µM,90% (active)
same,growth inhibition,[13]; at 100.0 µM,95% (active)
same,growth inhibition,[14]; at 1.2 µM,-19%
same,growth inhibition,[14]; at 3.7 µM,-2%
same,growth inhibition,[14]; at 11.0 µM,-6%
same,growth inhibition,[14]; at 33.0 µM,90% (active)
same,growth inhibition,[14]; at 100.0 µM,98% (active)
same,growth inhibition,[15]; [17],97% (active)
same,growth inhibition,[15]; [18],99% (active)
same,growth inhibition,[15]; at 50.0 µM,91.2% (active)
same,growth inhibition,[16]; at 1.2 µM,-17%
same,growth inhibition,[16]; at 3.7 µM,3%
same,growth inhibition,[16]; at 11.0 µM,9%
same,growth inhibition,[16]; at 33.0 µM,92% (active)
same,growth inhibition,[16]; at 100.0 µM,98% (active)
